Hit rate of the full screen: of about 48,000 compounds, about 13,000 (27%) showed an effect of 50% or more. The list shows a part of the results.
What follows are molecules tested on Wolbachia pipientis (assay: Anti-Wolbachia Cell-Based Screen). Conditions: 5 µM.
Assay type: functional
Design: scale not given: in the data most compounds retested in dose-response had high values

| Structure (SMILES) | Percent Effect [%] |
| --- | --- |
| CC(C)CC1SCC(=O)Nc2c1cnn2C(C)C (stereo not drawn) | 1.479 |
| CC(C)C1CCN(C(=O)NCC(=O)N(C)CC(F)(F)F)CC1 | 101.1 |
| O=C1O[C@@H]2CN(c3ccccn3)C[C@@H]2N1CCCc1ccc(F)cc1 | 2.286 |
| COc1ccc(CNC[C@H]2COCc3nc4cc(F)ccc4n32)cn1 | 2.56 |
| O=C(Cc1ccccc1)NC[C@H]1Cn2ccnc2CO1 | -7.774 |
| CCCn1ccnc1CN1C[C@@H](CN2CCCCC2)[C@@H](CO)C1 | -0.9532 |
| Cc1noc(C)c1CNC(=O)Nc1ccc(N2CCSCC2)cc1 | 101.4 |
| O=C1COc2c(cccc2C(=O)N2CCCC2Cn2cccn2)N1 (stereo not drawn) | -10.2 |
| CC(NCC(=O)N1CCc2sccc2C1)c1ccccc1F (stereo not drawn) | 93.75 |
| CC(=O)N1CCOC2(CCN(C(=O)C3CC3)CC2)C1 | 104.2 |
| CNC(=O)CCN1CCCC1c1ccccc1Br (stereo not drawn) | 10.79 |
| Nc1nc(CN2CCOC(Cn3cccn3)C2)nc2ccccc12 (stereo not drawn) | 54.57 |
| COCCCC(=O)Nc1cc(Cl)c(Cl)cn1 | -20.73 |
| c1ccc(CSc2nnc(C3CC3)s2)nc1 | -7.286 |
| Cc1ccc(NC(=O)Cn2cc(I)cn2)cc1 | 92.57 |
| CC1CCN(C(=O)[C@@H]2C[C@@H]3CCN(CC4CCOCC4)C[C@@H]3O2)CC1.O=C(O)C(F)(F)F | -4.888 |
| O=C(NC1CC1)N1CCOC2(CCCN(c3cccc(F)c3)C2)C1 (stereo not drawn) | -2.504 |
| CC(=O)N1CC[C@H]2OCC[C@@H](C(=O)N3CCCCO3)[C@@H]2C1 | 7.512 |
| CC1(C)CC(CN2CCC3(CCC(=O)N(C4CCC4)C3)CC2)CCO1 (stereo not drawn) | -1.352 |
| CCOc1ccccc1C1=CCN(C(=O)C2CCN(C)C(=O)C2)CC1 (stereo not drawn) | 103.5 |
| Cc1cc(C)n(C2CCCN(C(=O)CCCc3ccccn3)C2)n1 (stereo not drawn) | 93.32 |
| COc1ccc(OC)c2c(C)cc(N(CCO)CCO)nc12 | -7.73 |
| COc1ccc(-c2cc(C(=O)Nc3nc[nH]n3)[nH]n2)cc1 | 117.7 |
| Cc1c(-c2c(-c3ccccc3)ncn2[C@H](CO)C(=O)O)cnn1C | -0.2965 |

| Structure (SMILES) | Percent Effect [%] |
| --- | --- |
| COc1ccc2c(c1)nc1n2[C@@H](CN(C2CCC2)C2CCC2)COC1 | -7.437 |
| CC(Cn1cccn1)NCc1nc(-c2ccc3c(c2)OCO3)no1 (stereo not drawn) | -6.149 |
| CN1CCCN(C[C@@H]2CN(C(=O)CCC3CCCC3)C[C@@H]2CO)CC1 | 0.9084 |
| CCCc1cncnc1N1CCC(NCc2cc3ccccc3[nH]2)CC1 | -18.7 |
| Cc1ccc(C)c(OC2CCN(C(=O)c3ccc(O)nc3)CC2)c1 | -12.69 |
| CO[C@H]1CC[C@H]2[C@H]1OCCN2C(=O)CC1=CCCCC1 | 98.05 |
| CNC(=O)COC1COC2(CCN(c3ncccn3)CC2)C1.O=C(O)C(F)(F)F (stereo not drawn) | 21.38 |
| CC1CN(C)CCN1Cc1cccc(C(=O)NCc2ccco2)c1 (stereo not drawn) | 11.16 |
| CC(C(=O)N(Cc1ccccc1)CC(F)(F)F)S(C)(=O)=O (stereo not drawn) | 3.578 |
| O=C1O[C@@H]2CN(c3cnccn3)C[C@@H]2N1CCCc1ccc(F)cc1 | 20.37 |
| Cc1noc([C@@H]2C[C@H]3CN(CC4CCOCC4)C[C@H]3O2)n1.O=C(O)C(F)(F)F | 45.83 |
| Cc1ccc(-c2nc(CSCCC(=O)NC(N)=O)co2)cc1 | 98.78 |
| CCCc1cc(NCCC2CCCOC2)n2nccc2n1 (stereo not drawn) | -37.65 |
| CN(C)CC(=O)N1C[C@H]2CCC[C@@]2(COc2ccccn2)C1.O=C(O)C(F)(F)F | -2.413 |
| O=C1CCCN1Cc1nnc2n1CCN(Cc1ccco1)C2 | 88.52 |
| CS(=O)(=O)NCCNC(=O)NC1(c2ccc(Cl)cc2)CCC1 | -10.79 |
| Cn1c(-c2ccccc2)nn(CCNS(=O)(=O)c2ccccc2Cl)c1=O | -1.369 |
| CC(O)CN1CCN(Cc2coc(-c3cccc(Cl)c3)n2)CC1 (stereo not drawn) | -12.56 |
| COC[C@]12COC[C@H]1CN(Cc1ccc3c(c1)OCO3)C2.O=C(O)C(F)(F)F | 110.8 |
| CCCNC(=O)N1CCc2ccc(S(=O)(=O)N3CCN(C)CC3)cc2C1 | -8.252 |
| CCN(CC)C(CNS(=O)(=O)NCc1ccccc1)c1ccco1 (stereo not drawn) | -8.171 |
| CC(C)(C)c1nc(CN2CCCC(Cn3cncn3)C2)cs1 (stereo not drawn) | 5.475 |
| CCOCCCn1c(NC(=O)c2cc(C)on2)nc2ccccc21 | 95.91 |
| Cc1noc(C)c1CNC(=O)N1CCC(OCC2CC2)CC1 | 12.01 |

| Structure (SMILES) | Percent Effect [%] |
| --- | --- |
| COCCNC(=O)C[C@@H]1COC[C@H]2CN(C(=O)COC)C[C@@H]12 | 99.69 |
| O=C(NCC1(O)CCOCC1)c1ccn(-c2ccccc2F)n1 | -4.813 |
| Cc1cccc(CN2C[C@@H](F)[C@@H](OCc3nc4ccccc4[nH]3)C2)n1 | -1.113 |
| CC1CN(C(=O)c2cnn(-c3ccccn3)c2C(C)C)CC(C)(C)O1 (stereo not drawn) | 3.589 |
| CNc1nc(CNC(=O)Nc2ccc(OC)cc2C)cs1 | 10.14 |
| O=C(NC1CCCC1)[C@H]1CC[C@@H]2[C@@H](CCN2c2ncc(F)cn2)O1.O=C(O)C(F)(F)F | 6.364 |
| CN(C)CCNC(=O)C1Cc2nc(-c3ccsc3)sc2N1CC1CC1.O=C(O)C(F)(F)F (stereo not drawn) | 106.6 |
| O=C(c1cc2c(s1)CCCC2)N1CCCC1Cn1cccn1 (stereo not drawn) | 141.2 |
| O=C(c1ccc(Cl)s1)N1CCCn2nc(CN3CC[C@H](F)C3)cc2C1 | 0.8139 |
| Cc1ccc(CCNC(=O)NC2CCN(CC(F)(F)F)C2=O)cn1 (stereo not drawn) | -2.04 |
| CCc1nc(CCNC(=O)C2CCOC2)sc1C (stereo not drawn) | -3.855 |
| COc1cc(C(C)=O)ccc1OCC(=O)N(CC(C)C#N)C1CC1 (stereo not drawn) | -5.755 |
| CCc1cccc(NC(=O)N2CCn3cnc(COC)c3C2)c1 | 112.6 |
| CCN(CC)CC[C@H]1CN(C(=O)NC2CCCCC2)CC[C@H]1CC(=O)O | -0.6664 |
| CCOCc1ccccc1NC(=O)NC1CCN(c2ncccn2)CC1 | 3.518 |
| CCN1CC(C(=O)N2CC(Oc3ccccc3Cl)C2)CC1=O (stereo not drawn) | -26.5 |
| Cc1cccc(N2CC3(CCN(S(=O)(=O)C4CC4)C3)C2)n1.O=C(O)C(F)(F)F | 2.181 |
| Cc1ccc(N2CCCN(C(=O)C3(C#N)CCCCC3)CC2)nn1 | 12.99 |
| N#CCCN(Cc1ccco1)C(=O)CCCNC(=O)c1ccccc1 | 3.869 |
| CC(C)Cn1ccnc1CNC(=O)NC(C)(C)c1nccs1 | 4.874 |
| CCCSc1ncc(-c2nccn2CCO)cn1 | -55.57 |
| O=C(c1ccc[nH]1)N1CCOCC2(C1)CN(c1ccccc1)C(=O)CO2 (stereo not drawn) | 99.07 |
| O=C1OCCN1c1cccc(CNS(=O)(=O)Cc2ccc(F)cc2)c1 | -0.8668 |
| Cc1cc(CN2CCC(C3CCN(CCc4ccccc4)C3)CC2)[nH]n1 (stereo not drawn) | -6.326 |

| Structure (SMILES) | Percent Effect [%] |
| --- | --- |
| CC1CCCCN1c1nc2c(c(=O)[nH]1)CCN(Cc1ccc(O)cc1)C2 (stereo not drawn) | 108.9 |
| Cc1n[nH]c(C)c1Sc1ccccc1NC(=O)N1CCN(C)CC1 | 1.27 |
| COCCN1C(=O)CO[C@H]2CN(Cc3c[nH]nc3-c3ccccc3)C[C@@H]21 | -12.21 |
| COCCN1C(=O)[C@]2(CC[C@@H]3CN(C(=O)NC(C)C)C[C@@H]32)N=C1C | 32.84 |
| O=C(NCc1ccccc1)NCC1CCN(Cc2ccsc2)CC1 | 116.2 |
| CC(C(=O)Nc1ccc(N2CCCCC2)nc1)n1ccnc1 (stereo not drawn) | 105.1 |
| CC(C)N1CCC(N2CCCC(C(=O)NCC3(O)CCCCC3)C2)CC1 (stereo not drawn) | 0.6612 |
| CN(C)C(=O)C1CCN(c2cncc(-n3cccn3)n2)CC1 | 6.063 |
| CCOC(=O)C1(Cc2ccc(Cl)cc2)CCN(Cc2ncc[nH]2)CC1 | -10.72 |
| Cc1nn2c(N3CCCC(C(N)=O)C3)cc(-c3ccccc3)nc2c1C (stereo not drawn) | -84.47 |
| CCC(C)(C)NC(=O)C[S+]([O-])Cc1csc(C2CCCC2)n1 (stereo not drawn) | -6.862 |
| Cc1ncsc1CCC(=O)N1CCn2cccc2C1c1cccnc1 (stereo not drawn) | 2.617 |
| CN1CCCn2c(nc(CNC(=O)c3nccn3C)cc2=O)C1.O=C(O)C(F)(F)F.O=C(O)C(F)(F)F | -10.78 |
| CS(=O)(=O)N1C[C@H]2CNC[C@@]2(C(=O)NCCOc2ccccc2)C1 | -7.447 |
| COc1ccccc1OCCCc1cc(C)nc(N)n1 | -105.6 |
| Cc1nn(CC(=O)N2CCN(c3ncccn3)CC2)c(C)c1Cl | 17.26 |
| CN1CCC(O)(CCNC(=O)[C@@]23CNC[C@@H]2CN(C2CCCC2)C3)CC1 | -8.037 |
| CCCc1nnc(NCCc2noc(C3CCC3)n2)o1 | 108 |
| COCCN(c1ccncc1)S(=O)(=O)c1cc(C)c(F)cc1F | -2.029 |
| O=S(=O)(c1ccccc1F)N1CCCCC1c1cc[nH]n1 (stereo not drawn) | 126.5 |
| CC(C)(C)c1nc(CN2CCCN(Cc3cccs3)CC2)no1 | 85.49 |

Source: ChEMBL document CHEMBL3988442, “University of Dundee, Small-Polar-MMV Screening Library” (2021)
